{"source": "PubChem BioAssay (Tox21)", "note": "Records with an inconclusive call do not appear. A number with no mark means an inactive call. The source made the active and inactive calls. The call rests on the fitted dose curve. On the % scale 0 is the no-effect control and ±100 the full control effect; potency means the concentration at half of the fitted maximal effect."}
{"molecular_target": "Acetylcholinesterase (Homo sapiens) (UniProt P22303)", "sequence (P22303 whole entry, looked up)": "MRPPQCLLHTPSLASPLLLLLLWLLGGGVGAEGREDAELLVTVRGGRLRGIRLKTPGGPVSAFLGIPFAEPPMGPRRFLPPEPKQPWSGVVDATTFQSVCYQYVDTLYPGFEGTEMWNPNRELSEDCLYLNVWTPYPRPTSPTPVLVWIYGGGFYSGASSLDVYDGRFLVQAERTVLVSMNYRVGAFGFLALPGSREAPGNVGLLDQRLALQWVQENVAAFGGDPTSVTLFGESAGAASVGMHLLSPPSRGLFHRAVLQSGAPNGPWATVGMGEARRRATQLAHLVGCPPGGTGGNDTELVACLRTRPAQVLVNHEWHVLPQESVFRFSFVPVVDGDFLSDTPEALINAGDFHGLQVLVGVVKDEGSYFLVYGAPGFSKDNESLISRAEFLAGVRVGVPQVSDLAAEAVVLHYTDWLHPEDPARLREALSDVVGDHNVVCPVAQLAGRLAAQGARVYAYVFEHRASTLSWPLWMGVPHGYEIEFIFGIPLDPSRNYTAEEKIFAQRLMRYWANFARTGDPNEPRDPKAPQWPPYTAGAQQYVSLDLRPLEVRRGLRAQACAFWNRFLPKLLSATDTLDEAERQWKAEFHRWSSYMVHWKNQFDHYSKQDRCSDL", "assay": "Acetylcholinesterase (AChE) small molecule antagonists: fluorescence cell-based qHTS assay (AID 1347398); further: nearly all actives have a fitted effect of over 50% in size", "conditions": "SH-SY5Y cells; Potency: AChE activity; outcome: AChE activity; series mostly up to 115 µM; activity change, negative = inhibition: at the top concentration", "in_short": "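SH-SY5Y, 2,000 cells/well, attached overnight; cmpd 30 min 37 C; acetylthiocholine/Thiolite Green cocktail 40 min RT; fluorescence Ex/Em 490/520 nm.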"}
{"smiles": "c1ccc(CNCc2ccccc2)cc1", "activity change, negative = inhibition": "-2.09%"}
{"smiles": "O=c1cc(CO)occ1O", "activity change, negative = inhibition": "-1.41% [at 53.7 µM]"}
{"smiles": "OCCN1CN(CCO)CN(CCO)C1", "activity change, negative = inhibition": "5.45%"}
{"smiles": "CC(O)C1CCCCC1", "note": "(stereo not drawn)", "activity change, negative = inhibition": "6.55%"}
{"smiles": "O=C(c1ccccc1)C1CCC1", "activity change, negative = inhibition": "0.946%"}
{"smiles": "C=CC(=O)OCCCl", "activity change, negative = inhibition": "-3.87%"}
{"smiles": "CC(=O)CC(c1ccc([N+](=O)[O-])cc1)c1c(O)c2ccccc2oc1=O", "note": "(stereo not drawn)", "activity change, negative = inhibition": "2.04% [at 53.7 µM]"}
{"smiles": "C#C[C@]1(O)CC[C@H]2[C@@H]3CCc4cc(OC5CCCC5)ccc4[C@H]3CC[C@@]21C", "activity change, negative = inhibition": "0.325% [at 53.7 µM]"}
{"smiles": "O=c1[nH]c(=O)n([C@H]2O[C@H](CO)[C@@H](O)[C@@H]2O)cc1/C=C\\Br", "activity change, negative = inhibition": "1.56% [at 53.7 µM]"}
{"smiles": "Clc1cc(Cl)c2c(c1)N=C1CCCCCN1C2", "Potency": "0.617 µM (active)"}
{"smiles": "C=CCCC(=O)O", "activity change, negative = inhibition": "6.66%"}
{"smiles": "O=c1[nH]sc2ccccc12", "activity change, negative = inhibition": "21%"}
{"smiles": "CCO", "activity change, negative = inhibition": "0.475%"}
{"smiles": "N#Cc1ccc(C/C(=N/NC(=O)Nc2ccc(OC(F)(F)F)cc2)c2cccc(C(F)(F)F)c2)cc1", "activity change, negative = inhibition": "-0.907%"}
{"smiles": "CC[C@@H]1C[C@H](N(Cc2cc(C(F)(F)F)cc(C(F)(F)F)c2)C(C)=O)c2cc(C(F)(F)F)ccc2N1C(=O)OC(C)C", "activity change, negative = inhibition": "0.51%"}
{"smiles": "CCN(CC)C(=O)Nc1ccc(OCC(O)CNC(C)(C)C)c(C(C)=O)c1", "note": "(stereo not drawn)", "activity change, negative = inhibition": "-15.4% [at 53.7 µM]"}
{"smiles": "CCCCOCC", "activity change, negative = inhibition": "0.769%"}
{"smiles": "CCC1Nc2cc(Cl)c(S(N)(=O)=O)cc2S(=O)(=O)N1", "note": "(stereo not drawn)", "activity change, negative = inhibition": "-27.3% [at 53.7 µM]"}
{"smiles": "Nc1nc(N)c(-c2ccccc2)s1", "activity change, negative = inhibition": "15.2% [at 53.7 µM]"}
{"smiles": "O=[N+]([O-])c1ccc2[nH]ncc2c1", "activity change, negative = inhibition": "-5.07%"}
{"smiles": "CC(C)(C)C1CCC(=O)CC1", "activity change, negative = inhibition": "2.22%"}
{"smiles": "O=C(CCS)OCC(COC(=O)CCS)(COC(=O)CCS)COC(=O)CCS", "activity change, negative = inhibition": "12.8%"}
{"smiles": "OC[C@H]1O[C@@H](O[C@@H]2[C@@H](CO)O[C@](O)(CO)[C@H]2O)[C@H](O)[C@@H](O)[C@H]1O", "activity change, negative = inhibition": "1.15% [at 53.7 µM]"}
